# Data as given in PubChem BioAssay (NCI).
# This is part of a sample that, as a whole, favours compounds with a hit. Of some 83,000 tested, about 20% had one in any assay.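 Cell lines were cultured in 96-well plates, exposed to a single compound concentration, and assessed for percent growth 48 hours later.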 Activity calls are given as the source filed them. Rule for the calls: active = growth percent below 10; inactive = the rest.
# System: HL-60(TB) leukemia
# Assay: NCI-60 one-dose screen, 48 h (100 = growth as untreated, 0 = no growth, -100 = all killed)
# Conditions: 10 µM unless noted
row,Structure (SMILES),growth
1,O=[N+]([O-])c1cc2c(cc1Br)C1C(C3C2C(Cl)(Cl)C(Cl)=C(Cl)C3(Cl)Cl)C(Cl)(Cl)C(Cl)=C(Cl)C1(Cl)Cl (centres undefined),110% (inactive)
2,CCN(C(=O)CN1CCN(c2cc3c(cc2F)c(=O)c(C(=O)O)cn3CC)CC1)c1nc(-c2ccccc2)cs1,-39.2% (active)
3,C=C1C(=O)O[C@H]2[C@H]1CC/C(COC(=O)NCc1cccc(OC)c1)=C\CC[C@@]1(C)O[C@@H]21,-38.6% (active)
4,Cc1c(Cl)cccc1NC(=S)NC(=O)c1ccccc1,92.9% (inactive)
5,CC1CCN(C(=O)OCc2nc3nc(Cl)nc(N4CCOCC4)c3[nH]2)CC1,-43.5% (active)
6,O=C1c2ccccc2C(=O)c2c1ccc(C(Br)Br)c2[N+](=O)[O-],-37.9% (active)
7,COc1ccccc1NS(=O)(=O)c1cccc(C(=O)Nc2ccc(Br)cc2)c1,29.4% (inactive)
8,O=C1/C(=C/c2cccc(Br)c2)COc2ccc(O)cc21,-16.7% (active)
9,Cc1ccc(Nc2c(C(N)=O)cnc3ccc(S(=O)(=O)Nc4cc(C)on4)cc23)cc1,113% (inactive)
10,COc1ccc(/C=C/c2c(C(=O)/C=C/c3ccc(Cl)cc3)c(C)nc3ccccc23)cc1,10% (inactive)
11,Cn1ccnc1C(=O)/C=C/c1ccc(C(=O)Nc2ccccc2F)cc1,5.22% (active)
12,c1ccc(Nc2nc(Nc3ccccc3)nc(Nc3ccccc3)n2)cc1,63.8% (inactive)
13,COc1ccc2nc3cc(Cl)ccc3c(Nc3cc(CN4CCCC4)c(O)c(CN4CCCC4)c3)c2n1,-20.4% (active)
14,Cn1c2ccccc2c2c3[nH]c(=O)[nH]c(=O)c3c3c4ccccc4n(C)c3c21,48.9% (inactive)
15,CCCOC(=O)c1nc(N(CC2CCCCC2)C(=O)NC)sc1/N=C/c1ccccc1,-9.46% (active)
16,Cn1cccc1/C=C1\C(=O)Nc2ccccc21,103% (inactive)
17,C=C(C)[C@@H]1CC[C@]2(C=O)CC[C@]3(C)[C@H](CC[C@@H]4[C@@]5(C)C/C(=C/c6cccnc6)C(=O)C(C)(C)[C@@H]5CC[C@]43C)[C@@H]12,25.9% (inactive)
18,O=C1c2cccnc2C(=O)c2c1c(C(=O)OCCN1CCOCC1)c1ccccn21,-36.4% (active)
19,Fc1ccccc1-c1nc(-c2nc3cc(Cl)c(Cl)cc3[nH]2)c2ccccn12,81.6% (inactive)
20,O=CN(SSN(C=O)C1CCCCC1)C1CCCCC1,77.2% (inactive)

row,Structure (SMILES),growth
1,CCCNC(=O)Oc1ccc(/C(=C(/CC)Cc2ccccc2)c2ccc(OCCN(CC)CC)cc2)cc1,53.3% (inactive)
2,CCCCC(O)c1ccccc1 (centres undefined),99.2% (inactive)
3,C=CCOc1ccc(N=NC(C#N)C#N)cc1,0.44% (active)
4,O=CNc1cc(Cl)cc(Cl)c1,93.2% (inactive)
5,COc1ccc(-c2nc3sc(-c4cc(OC)c(OC)c(OC)c4)nn3c2/C=C2/C(=O)Nc3ccc(F)cc32)cc1,35.8% (inactive)
6,CCN1C(=S)N(CC)C2Nn3c(s/c(=C4\C(=O)N(C)c5ccccc54)c3=O)=NC21 (centres undefined),6.45% (active)
7,CCCCCCCCCCn1cc[n+](C)c1,51.9% (inactive)
8,C=C1N(C)c2ccc(Cl)cc2C1(C)C,6.42% (active)
9,Cc1c(C(=O)CCl)c(=O)n(-c2ccccc2)n1C,56.9% (inactive)
10,COC(=O)c1ccc2[nH]c(O)c(C(=Nc3ccc(N(C)C(=O)CN4CCN(C)CC4)cc3)c3ccccc3)c2c1,-14.4% (active)
11,CC(C)c1ccc(NC(=O)Nc2ccc(NC(=O)c3ccccc3N)cc2)cc1,50.1% (inactive)
12,COc1ccc(C(O)c2cc3c(N)c(C(=O)Nc4cccc(Br)c4)sc3nc2C)cc1 (centres undefined),-5.69% (active)
13,CC(C)C(=O)Nc1nc2c(s1)CCCc1ccn(S(=O)(=O)c3ccccc3)c1-2,83.8% (inactive)
14,CC1=C(C)C(=O)C(Nc2cccc(C(=O)OC(C)(C)C)c2)=C(Br)C1=O,54.9% (inactive)
15,C#CC(F)(F)[C@]1(O)CCC2C3CCC4=CC(=O)CCC4=C3[C@@H](c3ccc(N(C)C)cc3)C[C@@]21C (some centres undefined),56% (inactive)
16,COc1ccc(CCN2CCCn3c2nc2ccccc2c3=O)cc1,-5.2% (active)
17,O=C(Oc1ccc[nH]c1=O)c1cccc(Cl)c1,87.6% (inactive)
18,O=C(NCCCCO)c1cncnc1Nc1ccc2c(ccn2Cc2cccc(F)c2)c1,100% (inactive)
19,O=C(NCCc1ccccc1)Nc1ccc2cc3ccc(NC(=O)NCCc4ccccc4)cc3nc2c1,-46.9% (active)
